Screens: PubChem, National Center for Advancing Translational Sciences (NCATS)
RORgamma inh: qHTS for inhibitors of ROR gamma transcriptional activity. Nuclear receptor ROR-gamma (Mus musculus), P51450. Drosophila S2 Gal4-RORgamma UAS-luciferase reporter, 20 h. Potency, µM (top dose mostly 53.6 µM), inactives show top-dose activity change, negative = inhibition, most hits filed as inhibitors. 310,000 tested, 5.4% active. AID 2551, 2010; also: potency is read from the fitted curve at half-maximal effect; nearly all actives have a fitted effect of over 60% in size
Target sequence (P51450 whole entry, looked up, the tested form may be a part): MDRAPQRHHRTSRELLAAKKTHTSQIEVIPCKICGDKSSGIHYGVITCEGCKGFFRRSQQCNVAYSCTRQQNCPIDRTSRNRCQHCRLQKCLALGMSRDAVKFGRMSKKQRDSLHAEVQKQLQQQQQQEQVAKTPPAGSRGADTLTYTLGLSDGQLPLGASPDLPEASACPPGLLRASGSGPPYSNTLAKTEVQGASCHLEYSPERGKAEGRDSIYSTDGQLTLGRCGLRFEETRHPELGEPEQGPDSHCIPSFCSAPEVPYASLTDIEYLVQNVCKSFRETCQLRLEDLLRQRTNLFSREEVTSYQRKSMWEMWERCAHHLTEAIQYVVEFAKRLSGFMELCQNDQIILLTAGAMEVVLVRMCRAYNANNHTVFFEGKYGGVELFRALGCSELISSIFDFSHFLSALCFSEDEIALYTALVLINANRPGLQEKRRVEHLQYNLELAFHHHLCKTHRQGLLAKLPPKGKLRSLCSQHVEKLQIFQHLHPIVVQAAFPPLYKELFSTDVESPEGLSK
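Schneider cells (Drosophila), stable Gal4 DBD–ROR gamma + UAS-luc; 1 hr cmpd preincubation; Cu2+ induction 700 uM final; 20 hr ambient; luminescence.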
TDP1 cell noCPT: qHTS for Inhibitors of human tyrosyl-DNA phosphodiesterase 1 (TDP1): qHTS in cells in absence of CPT | Potency, µM (titrated, usually from 46.2 µM), for the others: at the highest dose activity change, negative = growth inhibition, actives largely listed as inhibitors | AID 686978, 2013 | 420,000 tested, 15% active | DT40 Tdp1-/- hTDP1 cells, no CPT, ATP luminescence, 48 h; also: potency is read from the fitted curve at half-maximal effect; nearly all actives have a fitted effect of over 55% in size
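Cells were dispensed at 400 per well, compounds added by pin tool, plates incubated ≥48 hr at 37 °C, then CellTiter-Glo added for 30 min at room temperature before luminescence reading. Line: DT40 Tdp1-/- complemented with hTDP1; camptothecin omitted.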
TDP1 cell CPT: qHTS for Inhibitors of human tyrosyl-DNA phosphodiesterase 1 (TDP1): qHTS in cells in presence of CPT | chicken DT40 Tdp1-/-;hTDP1 cells + 20 nM CPT, ATP luminescence, 48 h | Potency, µM (titrated, usually from 46.2 µM), for the others: at the highest dose activity change, negative = growth inhibition, actives largely listed as inhibitors | 420,000 tested, 12% active | AID 686979, 2013; also: potency is read from the fitted curve at half-maximal effect; nearly all actives have a fitted effect of over 55% in size
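Chicken DT40 Tdp1-/- cells complemented with human TDP1, 400 cells/well, exposed to compounds plus 20 nM camptothecin for at least 48 h at 37 C; viability read as ATP content by CellTiter-Glo luminescence.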
VP16 counter: VP16 counterscreen qHTS for inhibitors of ROR gamma transcriptional activity; AID 2546, 2010; 310,000 tested, 3.5% active; Drosophila S2 Gal4-VP16 UAS-luciferase, luminescence, 20 h; Potency, µM (doses to about 53.6 µM), without a hit: at the top dose activity, negative = inhibition, usual class: inhibitors;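 also: Gal4-VP16 expression switched on by copper sulfate through the metallothionein promoter; potency is read from the fitted curve at half-maximal effect; nearly all actives have a fitted effect of over 50% in size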
ELG1 repair inh: qHTS screen for small molecules that inhibit ELG1-dependent DNA repair in human embryonic kidney (HEK293T) cells expressing luciferase-tagged ELG1. HEK293T ELG1-luciferase reporter, luminescence, 16 h; DNA damage induced by 5-fluorouridine. 330,000 tested, 2.3% active. AID 504467, 2011. Potency, µM (top dose mostly 46.1 µM), inactives show at the top dose activity change, negative = inhibition, actives largely listed as inhibitors; also: potency is read from the fitted curve at half-maximal effect; nearly all actives have a fitted effect of over 55% in size
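Reporter activity after DNA damage by 5-fluorouridine is monitored. Compound-treated cells incubate 16 hr at 37 °C, then ONE-Glo is added for 30 min before luminescence reading.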
IL-1B inflam inh: qHTS for Inhibitors of Inflammasome Signaling: IL-1-beta AlphaLISA Primary Screen; THP-1 LPS/ATP IL-1B secretion, AlphaLISA, 16 h; hits give low values; activity change, % at 57.5 µM; 360,000 tested, 4.7% active; AID 743279, 2014; in the data active = activity change below about -50%; inconclusive = mostly about -30% to -49%
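Secreted IL-1B measured by AlphaLISA bead assay after 16 h compound exposure of THP-1 cells; compounds (final up to 57.5 uM) added 1 h before LPS (250 ng/mL) and ATP (1.25 mM) stimulation; lower signal means less secretion.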
An asterisk follows results filed as active; ? = inconclusive; · = no result shown. Rows were chosen to be rich in hits. Some 21% of all compounds tested hit in one or more screens of this group. Unless noted, calls follow the shape of the dose curve; as a rule, active = well fitted curve in the direction sought with a large enough effect; inconclusive = small, poorly fitted or top-dose-only effect, or another doubt; inactive = no such curve, though single readings can be large; an effect the other way counts as inactive or inconclusive. % is scaled to controls: 0 for no effect and ±100 for the full control effect.

SMILES	RORgamma inh	TDP1 cell noCPT	TDP1 cell CPT	VP16 counter	ELG1 repair inh	IL-1B inflam inh
COc1ccc(OC)c(N(CC(=O)NCCSC2CCCCC2)S(=O)(=O)c2ccccc2)c1	1%	?	?	-8%	-6%	9
COc1ccc(CNc2cc(C)nc3ncnn23)c(OC)c1	-23%	10µM*	?	11µM*	?	2
O=C(CN1C(=O)C2CC=CCC2C1=O)Nc1nc(-c2ccc(F)c(F)c2)cs1 (stereo unspecified)	·	21µM*	?	·	?	-6
CC(C(=O)NCc1cccc(Cl)c1)N1C(=O)c2ccccc2C1=O (stereo unspecified)	-11%	-9%	-26%	-10%	2%	-12
O=C(NCc1cccc(Cl)c1)C1Cc2c(-c3ccccc3Oc3ccccc3)ccnc2O1 (stereo unspecified)	·	?	23µM*	·	·	-12
Cc1ccc(OCC(=O)Nc2nc(-c3ccc(Br)cc3)ns2)cc1	·	?	-30%	·	·	·
Cc1ccc(S(=O)(=O)N2CCSC2=Nc2ccccc2)cc1	2%	·	·	4%	0%	·
Cc1ccc2sc(NNC(=O)C3COc4ccccc4O3)nc2c1C (stereo unspecified)	2µM*	?	26µM*	8.9µM*	2%	-11
Cc1ccc(C(C)(C)C)cc1S(=O)(=O)N1CCC(C(=O)N2CCN(c3ccc(O)cc3)CC2)CC1	·	?	?	·	?	-29
COc1ccccc1CNC(=O)CCn1c(=O)c2ccccc2n(CC(=O)Nc2cc(Cl)ccc2C)c1=O	·	?	-28%	·	·	·
CCOc1cc(CNc2ccc3c(c2)OCCO3)cc(Br)c1OCC	?	0.82µM*	2.6µM*	?	?	-11
Cc1ccc(NC(=S)NC2CC3CCCC(C2)N3Cc2ccco2)cc1 (stereo unspecified)	7%	?	?	4%	?	?
COc1ccccc1C(=O)Nc1nnc([C@@H]2C[C@H](O)[C@@H](CO)O2)s1	·	-11%	-4%	·	·	-3
Cc1nnc(N2C(=O)c3cccc4c([N+](=O)[O-])ccc(c34)C2=O)s1	4µM*	4.6µM*	7.3µM*	3.2µM*	?	-95*
CCn1cc(CN2CCC(C(=O)Nc3ccc(Oc4cccnc4)cc3)CC2)c(C)n1	-9%	?	?	-5%	-2%	5
O=S(=O)(c1ccc(Cl)cc1)N1CCC2(CC1)OCCN2S(=O)(=O)c1cccs1	·	18µM*	?	·	?	-13
CCn1c(C(=O)NCc2ccc(F)cc2)cc2oc3ccccc3c21	·	?	21µM*	·	·	·
NNC(=S)NCc1ccco1	7.1µM*	4%	15%	?	5%	4
C=CCn1c(SCc2nc3cc(C(=O)OC)ccc3c(=O)[nH]2)nc2sc(CC)cc2c1=O	20%	18µM*	?	-11%	8.2µM*	5
CCOC(=O)c1cc(C)n(CC2CCC(C(=O)Nc3ccc(OC)cc3)CC2)c1C (stereo unspecified)	·	21µM*	15µM*	·	·	·
COc1ccccc1OCCNC(=O)C(=O)c1c[nH]c2ccccc12	20%	-16%	-22%	-10%	-1%	11
